# Records with an inconclusive call do not appear. Calls of active or inactive are those of the source. Calls come from the whole dose curve; as a rule, active = well fitted inhibition curve with a large enough effect; inconclusive = small, poorly fitted or top-dose-only effect; inactive = no such curve, though single readings can be large or run the other way.
# Test system: Zika virus NS2B-NS3 protease (linked construct)
# Assay: Primary screen NINDS Rhodamine qHTS for Zika virus inhibitors (AID 1347160); note: nearly all actives have a fitted effect of over 55% in size
# Details: purified NS2B-NS3 protease, Rhodamine110 substrate fluorescence; series mostly up to 57.1 µM; activity change, negative = inhibition: at the top concentration
# Outline: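 Kinetic fluorescence (Ex 480 nm, Em 540 nm) over 15 min with 1.5 microM Rhodamine110 peptide and 25 nM linked protease.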
# % is set by controls: 0 for no effect and ±100 for the full control effect.
Compound,"activity change, negative = inhibition",outcome
CCOC(=O)N1CCC(CN(Cc2ccc(Cl)cc2)Cc2ccc([N+](=O)[O-])s2)C1 (centres undefined),1.42% (inactive),–
Cc1cc(-c2nc3cc(F)ccc3s2)ccc1NC(=O)[C@@H](N)CCCCN,34.3% (inactive),–
C=C1C(=O)OC2/C=C(\C)CC3C=C(CC/C=C(\C)CCC12)C(=O)O3 (centres undefined),15.1% [at 33.1 µM] (inactive),–
O=C(c1ccccc1)c1c(O)cc(O)cc1O[C@@H]1O[C@H](CO)[C@@H](O)[C@H](O)[C@H]1O,-2.83% [at 33.1 µM] (inactive),–
Cc1ccccc1CN1CCn2c1nc1c(c2=O)CN(Cc2ccccc2)CC1,–,inactive
CC(=O)c1ccc2c(c1)[C@H](NC(=O)c1ccc(F)c(Cl)c1)[C@H](O)C(C)(C)O2,–,inactive
O=C(Nc1ccc(Cl)cc1)C1CCCN(C(=O)c2cccc(-c3ccco3)c2)C1 (centres undefined),9.21% (inactive),–
CN(C)CCN(Cc1ccccc1)C(=O)c1cc(-c2ccc(F)cc2)n2nc(C(C)(C)C)cc2n1,–,inactive
CC[C@@H](C)[C@@H]1OC2(C=C[C@H]1C)C[C@@H]1C[C@H](C/C=C(\C)[C@H](O[C@H]3C[C@H](OC)[C@H](O[C@H]4C[C@H](OC)[C@H](NC(C)=O)[C@H](C)O4)[C@H](C)O3)[C@H](C)/C=C/C=C3\CO[C@H]4[C@H](O)C(C)=C[C@@H](C(=O)O1)[C@@]34O)O2 (some centres undefined),-2.97% [at 33.1 µM] (inactive),–
C=C1C(=O)O[C@@H]2C[C@H](C)[C@@H]3CC(=O)C(C)=C3C[C@H]12,12.8% (inactive),–
CCn1c(N)c(C(=O)NC)c(=O)c2ccc(C#CC(C)(O)COC)nc21 (centres undefined),–,inactive
CN(C)C(=O)C(=O)c1cn(C)c2cc(Cl)c(C(=O)N3CCC(Cc4ccc(F)cc4)CC3)cc12,3.01% (inactive),–
COc1c(C)cc(NC(=O)c2nn(Cc3ccc(F)cc3)c3c2CN(C(=O)c2ccc[nH]2)C[C@]3(C)C(N)=O)cc1C,7.08% [at 15.1 µM] (inactive),–
CCCCCCCCC(=O)N[C@H](CN1CCCC1)[C@H](O)c1ccc2c(c1)OCCO2,127% (inactive),–
C=C1C(=O)OC2C(OC(=O)C=C(C)C)C(C)=C3C(=O)C=C(C)C3C(O)C12 (centres undefined),20.9% [at 33.1 µM] (inactive),–
O=C(Nc1ccc(C(F)(F)F)cn1)N1CCN(c2ncccc2C(F)(F)F)CC1,18.2% (inactive),–
CCOC(=O)c1csc(Nc2ccc(Cl)cc2)n1,-12% (inactive),–
CC(C)n1c(=O)c(C(=O)NC2CC3CCC(C2)N3C[C@@H](O)CN(C)S(C)(=O)=O)cc2ccccc21 (some centres undefined),–,inactive
CCOC(=O)C1(CCOc2ccccc2)CCN(Cc2ccc(O)c(Cl)c2)CC1,–,inactive
COc1cc2nc(N3CCN(C(=O)COc4c(OC)cccc4C(C)C)CC3)nc(N)c2cc1OC,–,inactive

Compound,"activity change, negative = inhibition",outcome
C=C1CC[C@@H]2[C@](C)(CO)[C@H](O)CC[C@@]2(C)[C@@H]1C/C=C1/C(=O)OCC1OC(=O)/C(=C/CO)C(O)C[C@@H]1C(=C)CC[C@@H]2[C@](C)(CO)[C@H](O)CC[C@]21C (some centres undefined),–,inactive [at 15.1 µM]
CC(C)(C)[C@H](NC(=O)c1ccc(N)c(Cl)c1)C(=O)N1CCC[C@H]1C(=O)N[C@H](C#N)CC(=O)O,20.1% (inactive),–
CC(C)C[C@@H]1NC(=O)[C@@H]2C[C@@]34C[C@@H]5[C@@]6(C)CCCC(C)(C)C6CC[C@@]5(C)N(c5ccccc53)[C@H]4N2C1=O (some centres undefined),–,inactive [at 33.1 µM]
Cc1cc(-c2nc(-c3ccc(OC(F)(F)F)cc3)no2)nn1Cc1ccnc(N2CCN(C3CC3)CC2)c1,–,inactive
COc1ccc(N(C(=O)Nc2c(C)cccc2C)c2cc(Nc3ccc(N4CCN(C)CC4)cc3)ncn2)c(OC)c1,80.8% (inactive),–
COC1CCN(C(=O)c2cc(Cc3n[nH]c(=O)c4ccccc34)ccc2F)CC1,–,inactive
C=C1CC2OC(=O)C(=C)C2C(O)/C=C(\C)CCC1O (centres undefined),-3.53% (inactive),–
O[C@@](Cc1ncc(CC2(C(F)(F)F)CC2)[nH]1)(c1ccc(-n2cccn2)cc1)C(F)(F)F,37.1% (inactive),–
O=C(NNc1nc2cc(F)ccc2n2cccc12)c1cnccn1,5.55% (inactive),–
Cc1ccccc1C(C(=O)NC1CCCCC1)N(C(=O)Cn1cnc2ccccc21)c1cccc(F)c1 (centres undefined),15.6% (inactive),–
CNC1CN(c2ccc3c(=O)c(C(=O)O)cn(-c4nccs4)c3n2)CC1OC (centres undefined),19.1% [at 10.7 µM] (inactive),–
CC1(C)C2CCC(CO[C@@H]3O[C@H](CO[C@@H]4OC[C@](O)(CO)[C@H]4O)[C@@H](O)[C@H](O)[C@H]3O)C1C2 (some centres undefined),0.152% [at 33.1 µM] (inactive),–
CCc1cnc(N2CCC(c3nc(COc4ccc(-n5cnnn5)cc4)cs3)CC2)nc1,–,inactive; activator
Cc1ccc(N2CCN(S(=O)(=O)N3CCCCC3)CC2)c(C)c1,4.78% (inactive),–
COc1ccc(C2(N(C)C(=O)c3ccc(NC(=O)c4ccco4)cc3)CCOCC2)cc1,–,inactive
O=C(Cc1c(F)cccc1F)Nc1cc(OCc2ccc(Cl)cc2)ccn1,–,inactive; activator
CC(C)C(C)C(O)C1CC23CC(=O)C4(O)C(=C2CCC3C1C)C=CC1(O)CC(O)CCC14C (centres undefined),-0.561% [at 33.1 µM] (inactive),–
Fc1ccc2[nH]ccc2c1-c1nc(N2CCOCC2)c2sc(CN3CCN(CC4CC4)CC3)cc2n1,49.1% (inactive),–
COc1ccccc1N1CCN(c2ncnc3n[nH]c(Br)c23)CC1,9.86% (inactive),–
